# An excerpt weighted towards active compounds, which were near 27% of everything screened.
# CYP2C19 activ: human CYP2C19 activators, primary screen, biochemical, luminescence; 96,000 tested, under 10 active; AID 1025, 2008; activation factor at 5 µM; recombinant CYP2C19, luciferin-H EGE luminescence; active compounds read high; 0 = fully inhibited enzyme, 1 = untreated enzyme;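 active means activation factor of at least 2 at 5 µM in the primary screen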;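 further: 0 = wells with 2.5 mM tranylcypromine and 1 = vehicle-only wells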
# CYP2C9 activ: human CYP2C9 activators, primary screen, biochemical, luminescence; activation factor at 5 µM; actives 1.4% (n = 96,000); recombinant CYP2C9, luciferin-H conversion; active compounds read high; factor 1 = untreated enzyme, 0 = blocked; Cytochrome P450 2C9 (Homo sapiens), P11712; AID 1024, 2008;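 active means activation factor of 2 or more for CYP2C9 at a 5 µM dose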;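 further: 0 = sulfaphenazole-blocked wells and 1 = vehicle-only wells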
# Target sequence (P11712 whole entry, looked up): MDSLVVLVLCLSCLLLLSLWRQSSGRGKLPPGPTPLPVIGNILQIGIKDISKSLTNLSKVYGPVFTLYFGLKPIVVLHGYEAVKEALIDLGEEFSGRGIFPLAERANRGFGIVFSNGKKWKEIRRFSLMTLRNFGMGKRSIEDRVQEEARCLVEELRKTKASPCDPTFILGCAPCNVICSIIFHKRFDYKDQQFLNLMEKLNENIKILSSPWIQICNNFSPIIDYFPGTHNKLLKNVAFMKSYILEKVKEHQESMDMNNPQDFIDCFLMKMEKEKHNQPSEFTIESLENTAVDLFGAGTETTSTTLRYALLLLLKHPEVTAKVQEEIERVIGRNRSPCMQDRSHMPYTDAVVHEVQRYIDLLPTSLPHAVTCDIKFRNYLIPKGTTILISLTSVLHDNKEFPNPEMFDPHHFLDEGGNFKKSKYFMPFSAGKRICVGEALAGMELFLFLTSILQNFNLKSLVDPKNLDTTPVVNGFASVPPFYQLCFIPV
# CYP2C9 inhib: blockers of cytochrome P450 2C9 activity – biochemical, luminescence, ADME assay, primary screen | inhibition, % at 5 µM | P11712 | actives 20% (n = 96,000) | AID 777, 2007 | CYP2C9 Supersomes, luciferin-H conversion;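 active means blocking of liver enzyme CYP2C9 beyond about 50% at 5 µM, limit read from the data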
# CYP2C19 inh: blockers of cytochrome P450 2C19 activity – biochemical, luminescence, ADME assay, primary screen. CYP2C19 Supersomes, luciferin-H EGE luminescence, 30 min. inhibition, % at 5 µM. actives 21% (n = 96,000);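 active means CYP2C19 inhibition above a set limit at 5 µM in the primary screen, cut at about 50% in these data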;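 further: plate controls were negative control wells for no effect and 2.5 mM tranylcypromine positive control for full effect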
# Cav32 inh: Cav3.2 calcium influx blockers – cell-based, Fluo-4 calcium fluorescence, FDSS, MLSMR library, primary screen; Voltage-dependent T-type calcium channel subunit alpha-1H (Homo sapiens), O95180; Cav3.2-expressing cells; active compounds read low; B-score at 10 µM; actives 4% (n = 100,000);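 active means single-dose well whose peak fluorescence ratio is a statistical outlier from its plate by either plate-standardised score or position-corrected B-score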
# Starred values were filed as active, the others as inactive; / = not tested or not shown.
SMILES,CYP2C19 activ,CYP2C9 activ,CYP2C9 inhib,CYP2C19 inh,Cav32 inh
N#CCSc1nnc(COc2cccc3ccccc23)n1-c1ccccc1,0.1,0,95.9*,91.3*,-4.62*
COCc1cc(Sc2ccc(Br)cc2)nc(-c2ccccc2)n1,1,0.6,39.9,2.7,-0.609
Cn1c(=O)[nH]c(=O)c2c1nc(NCCCn1ccnc1)n2Cc1ccc(F)cc1,0.3,0.2,77.5*,68.1*,0.344
O=c1cc(O)nc(SCc2ccc(Cl)cc2)[nH]1,0.9,0.8,19.4,5.5,-6.93*
CCOC(=O)N1CCN(C(=O)CS(=O)Cc2nc(-c3ccc(C)cc3)oc2C)CC1 (stereo unspecified),0.9,0.7,26.6,10.0,-0.0396
Cc1ccnc2nc(C(=O)Nc3nccs3)nn12,0.9,1,2.2,5.0,/
Cn1cccc1C1Nc2ccccc2NC2=C1C(=O)CC(C)(C)C2 (stereo unspecified),1.3,1,0.5,-33.2,0.149
CC(=O)N1CCC2(CC1)C(C#N)=C(N)Oc1n[nH]c(C)c12,1.1,1.2,-20.6,-10.5,0.00742
COc1cc(Cl)c(C)cc1NC(=O)CSc1nnc(-c2ccccn2)n1Cc1ccco1,0.8,0.5,50.1*,16.2,-7.33*
COc1cc(CN2CCC(C(=O)NC3CCCC3)CC2)ccc1O,1.1,1.2,-17.4,-7.8,0.0673
CNC(=O)c1cccc(N2CCCC2=O)c1,1.2,1.2,-22.8,-22.8,0.325
O=C(CSCSCC(=O)NCC1CCCO1)NCC1CCCO1 (stereo unspecified),1.2,1.1,-5.9,-17.1,/
CCOC(=O)C1=C(C)NC(=O)NC1c1ccc(N(C)C)cc1 (stereo unspecified),1,1.1,-11.4,-3.8,/
CCOc1ccc(-n2c(SCC)nc3c(c2=O)SCC3)cc1,1.1,1.1,-5.0,-9.0,0.391
O=C(c1cc2nc(-c3cccs3)cc(C(F)(F)Cl)n2n1)N1CCCc2ccccc21,0.7,0.1,89.3*,32.0,-1.96
C#CCCOC(=O)N1C2=NC(C(=O)OC)=C(C(=O)OC)[C@@H]3N(CC=C)c4ccccc4[C@]23C[C@H]1C(=O)OC,/,/,/,/,1.07
O=C1CCN(Cc2nnnn2CC2CCCO2)c2ccccc2N1 (stereo unspecified),1.1,1.1,-9.3,-10.4,-0.00404
Cc1ccc(OCC(=O)N(C)CCc2ccccn2)cc1,0.6,0.9,5.8,38.6,0.536
COC(=O)c1cccc2c1-c1ccccc1/C2=N/O,0.4,0.2,84.5*,58.8*,/
Cc1ccc(S(=O)(=O)Nc2c(C)nn(C)c2C)cc1,0.2,1,4.7,79.4*,-0.306
O=C(c1ccc(Cl)cc1)N1CCN(c2cc(=O)[nH]nc2-c2ccccc2)CC1,1.1,1,2.0,-8.7,-0.476
CN(C)S(=O)(=O)Nc1ccc(C(=O)O)cc1,0.9,0.9,8.6,7.3,-0.245
CC(=O)Nc1ccc2c(c1)C(=O)N(C1CCCCC1)C2=O,1.1,0.9,14.4,-7.0,/
c1csc(-c2nnsc2-c2nc3ccccc3[nH]2)c1,0.3,0.7,27.4,73.3*,-0.578
CCOc1ccc(C(C)=O)cc1N1C(=O)C2C3C=CC(C3)C2C1=O (stereo unspecified),1,1,-4.8,1.3,0.194
SMILES,CYP2C19 activ,CYP2C9 activ,CYP2C9 inhib,CYP2C19 inh,Cav32 inh
CCCCn1c(=N)n(CC(O)COc2ccccc2)c2ccccc21 (stereo unspecified),0.6,0.8,16.1,42.1,-3.21
Cc1cc(-c2ccccc2)nc(SCC(=O)c2cccc([N+](=O)[O-])c2)n1,0.6,0.3,68.1*,43.5,-2.57
CCS(=O)(=O)N1CCN(C2CCC(C)CC2)CC1 (stereo unspecified),1,1.1,-12.8,-2.0,0.746
CC1CCc2c(sc(NS(=O)(=O)c3ccccc3)c2C(=O)OC(C)C)C1 (stereo unspecified),/,/,/,/,-5.1*
Cc1c(N=Cc2cc3c(cc2Cl)OCO3)c(=O)n(-c2ccccc2)n1C,1,1,-1.3,-1.7,-2.33
CC(C)(C)C(=O)Nc1ccc(-c2cn3ccsc3n2)cc1,0.8,0.9,5.0,16.2,/
Cc1ccc2nc(CSc3nc(C)ccc3C#N)[nH]c2c1,0.4,0.5,49.8,58.1*,-1.45
COc1ccc(N(CC(=O)N2CCN(c3ccccc3)CC2)S(=O)(=O)c2c(C)noc2C)cc1,0.4,0.9,14.3,64.7*,-3.6
CC(=O)c1ccc(NS(=O)(=O)Cc2ccccc2)cc1,0.1,0,97.1*,92.7*,0.0255
Cc1oc(-c2ccccc2)nc1CS(=O)CC(=O)N1CCc2ccccc2C1 (stereo unspecified),0.4,0.3,67.9*,60.9*,0.342
Cc1ccc(S(=O)(=O)N(C)Cc2nc(-c3ccncc3)no2)cc1,0.1,0.3,69.0*,92.4*,0.72
O=C(Nc1cccc(O)c1)C1CCCN1C(=O)OCc1ccccc1 (stereo unspecified),0.9,1.1,-11.8,10.1,/
CCOC(=O)c1sc(N(Cc2ccccc2)C(=O)CSc2nnc(C3CC3)n2N)nc1C,0.4,0,99.2*,62.4*,-1.93
COc1ccc(S(=O)(=O)NCCSC(C)(C)C)cc1Cl,0.7,2.9*,-191.0,32.3,-2.86
O=C(Cc1c[nH]c2ccccc12)N1CCc2ccccc21,0.1,0.2,77.3*,91.6*,-2.17
COc1cccc(CNC(=O)C2CCN(S(=O)(=O)c3ccc4c(c3)CCC(=O)N4)CC2)c1,1.1,0.8,22.4,-6.3,0.217
C/C(=C\C(=O)O)C12CC3CC(CC(C3)C1)C2,1.1,0.9,10.5,-5.3,1.36
C=CCNC(=O)c1ccccc1NS(=O)(=O)c1ccc(SC)cc1,0,0.6,40.6,97.3*,-0.0953
Cc1ccc(NC(=O)CSc2nc3nc(C)cc(C)c3c(=O)[nH]2)cc1,0.9,0.7,34.1,9.6,0.152
CCOC(=O)C(Cc1ccccc1)NC(=O)CCc1c(C)nc2nc(C)nn2c1C (stereo unspecified),1,1.1,-11.0,-0.8,1.3
Cc1oncc1C(=O)NC(C)C,0.9,0.8,17.8,8.2,0.315
Oc1cccc(Nc2nc(NCC3CCCO3)c3ccccc3n2)c1 (stereo unspecified),0.5,0.4,60.1*,50.7*,-0.872
Fc1ccc(CN2CCN3CCCC3C2C2CCCCC2)cc1F (stereo unspecified),0.9,1,-0.6,7.7,0.587
COc1cccc(C(=O)N2CCN(Cc3ccc4c(c3)OCO4)CC2)c1OC,0.9,1.2,-20.2,8.6,-1.03
c1ccc(CNn2nnnc2-c2ccccc2)cc1,0.3,0.9,12.9,68.2*,-0.105
COc1ccccc1NC(=O)COc1ccc(/C=N/NC(=O)CSCc2ccc(Cl)cc2)cc1,0.4,0.3,66.4*,62.7*,/

# Bioassay records: PubChem, several laboratories
